Data on nine molecules can be found in PubChem BioAssay (NCI).

Among the test systems are NCI-H23 lung; NCI-H226 lung; NCI-H322M lung; NCI-H460 lung; NCI-H522 lung; A549/ATCC NSCLC; 786-0 renal; DU-145 prostate; K-562 leukemia; MALME-3M melanoma; MDA-MB-231 breast; RXF 393 renal; SF-268 CNS; SF-295 CNS; SF-539 CNS; UACC-257 melanoma; M14 melanoma; COLO 205 colon; HOP-92 NSCLC.
What all share (test): NCI-60 one-dose screen, 48 h (100 = growth as untreated, 0 = no growth, -100 = all killed)
Common to all, as to details: 10 µM

The panel holds about 83,000 compounds, 20% with a hit somewhere; the sample as a whole holds those more often.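 Plates (96-well) were seeded with cells, treated with compound at one concentration, and incubated for 48 hours before percent growth was determined.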 A number with no mark means an inactive call. Calls of active or inactive are those of the source. Rule for the calls: active = growth percent below 10; inactive = the rest.

In the case of `CCN(CC)CCCC(Nc1c2ccc(Cl)cc2nc2ccc(OC)cc12)c1ccc(F)cc1` (stereo not drawn), the growth with NCI-H23 lung is 86.9%; in the assay on NCI-H226 lung, 94.1%; with NCI-H322M lung, 14.7%; with NCI-H460 lung, -17.8% (active); with NCI-H522 lung, -24.3% (active); in the assay with A549/ATCC NSCLC, 18.4%. Moreover, the growth in the assay with 786-0 renal was -70.8% (active); with DU-145 prostate, 32.6%; in the assay with K-562 leukemia, -42.8% (active); in the assay with MALME-3M melanoma it was -75.4% (active); in the assay with MDA-MB-231 breast it was -15.2% (active); in the assay with RXF 393 renal it was -71.1% (active). The growth was 67.8% in the assay on SF-268 CNS; 91.5% with SF-295 CNS; -82.3% (active) in the assay on SF-539 CNS; -55.3% (active) with UACC-257 melanoma; -79.2% (active) in the assay on M14 melanoma.
For `COc1cc(C2CC(c3cc(Cl)c(C)cc3O)=NN2c2ccc(S(N)(=O)=O)cc2)cc(OC)c1OC` (stereo not drawn), the growth in the assay with NCI-H23 lung is 3.07% (active); with NCI-H226 lung it was 23.5%; in the assay on NCI-H322M lung it was 41.3%; in the assay on NCI-H460 lung, -67.7% (active); in the assay on NCI-H522 lung it was 8.94% (active); in the assay with A549/ATCC NSCLC it was 24.2%. The growth was -100% (active) in the assay with COLO 205 colon; 35.9% in the assay on DU-145 prostate; 31.9% with MALME-3M melanoma; -8.53% (active) with MDA-MB-231 breast; -2.73% (active) in the assay on RXF 393 renal; 24.6% in the assay with SF-268 CNS. Moreover, the growth is 22% in the assay on SF-295 CNS, 2.6% (active) in the assay on SF-539 CNS, 44.7% with UACC-257 melanoma and -26.5% (active) in the assay with M14 melanoma.
Regarding `O=C1/C(=C/c2cccc(F)c2)Cc2ccccc21`, the growth in the assay on NCI-H23 lung is 101%; with NCI-H226 lung it was 105%; in the assay on NCI-H322M lung, 94.4%; in the assay on NCI-H460 lung, 107%; in the assay with HOP-92 NSCLC it was 73.5%; in the assay on A549/ATCC NSCLC, 87.7%. For the same molecule, the growth was 98.1% in the assay on 786-0 renal; 124% with COLO 205 colon; 113% in the assay with DU-145 prostate; 106% in the assay on K-562 leukemia; 106% in the assay on MALME-3M melanoma; 112% in the assay with MDA-MB-231 breast. Also, the growth in the assay with RXF 393 renal was 99.4%; in the assay with SF-268 CNS, 112%; in the assay on SF-295 CNS, 77.9%; in the assay with SF-539 CNS, 110%; in the assay with M14 melanoma it was 98.8%.
Regarding `NC(N)=N/N=C(\N=Nc1ccccc1)c1ccc(Cl)cc1`, the growth in the assay on NCI-H23 lung was 78.9%; with NCI-H226 lung, 82.3%; in the assay on NCI-H322M lung, 64.8%; in the assay with NCI-H460 lung, 40%; in the assay with NCI-H522 lung it was 29.9%; with A549/ATCC NSCLC, 52.7%. The growth in the assay with 786-0 renal is 46.7%; in the assay with COLO 205 colon, 48.1%; in the assay with DU-145 prostate, 47.3%; in the assay with K-562 leukemia it was 1.17% (active); with MALME-3M melanoma, 85.6%; with MDA-MB-231 breast, -12.5% (active). For the same molecule, the growth was 41.5% in the assay on RXF 393 renal; 34.2% with SF-268 CNS; -5.99% (active) in the assay with SF-295 CNS; 19.7% with SF-539 CNS; 70.9% in the assay with UACC-257 melanoma; 10.2% in the assay on M14 melanoma.
Take `COc1cc(-c2ccc[nH]2)[nH]c1/C=C1\N=C(C)C(C(=O)NC(C)C)=C1C`: the growth in the assay with NCI-H23 lung is 40.5%; with NCI-H226 lung it was 42.7%; with NCI-H322M lung, 39.2%; in the assay with NCI-H460 lung, 9.93% (active); in the assay on NCI-H522 lung it was 13.4%; in the assay with A549/ATCC NSCLC it was 14.7%. Also, the growth with 786-0 renal was 8.09% (active); in the assay on COLO 205 colon it was 26.9%; in the assay with DU-145 prostate, 21.2%; in the assay with K-562 leukemia it was 1.73% (active); in the assay on MDA-MB-231 breast, -9.67% (active); with RXF 393 renal it was 47.6%. The growth in the assay on SF-268 CNS is 44.4%; in the assay on SF-295 CNS, 40.2%; in the assay on SF-539 CNS, 18.9%; in the assay on UACC-257 melanoma, 23.3%; in the assay with M14 melanoma it was -1.65% (active).
For `OC(CNc1ccnc2cc(Cl)ccc12)CNC1CCCCC1` (stereo not drawn), the growth is 86.7% with NCI-H23 lung; 105% in the assay with NCI-H226 lung; 74.7% with NCI-H322M lung; 109% in the assay on NCI-H460 lung; 49.6% in the assay on NCI-H522 lung; 88.4% with A549/ATCC NSCLC. Besides, the growth with 786-0 renal is 87.9%; in the assay with COLO 205 colon, -25.4% (active); in the assay on DU-145 prostate, 91.6%; in the assay with MALME-3M melanoma it was 101%; in the assay with MDA-MB-231 breast, 54.4%; in the assay with RXF 393 renal it was 33.5%. For the same molecule, the growth in the assay with SF-268 CNS was 89.8%; with SF-295 CNS it was 83.5%; in the assay on SF-539 CNS, 63.1%; in the assay on UACC-257 melanoma it was -37.5% (active); with M14 melanoma, -15.6% (active).
Regarding `CCCCC1(O)CCCCC1`, the growth was 108% in the assay with NCI-H23 lung; 97.3% in the assay on NCI-H226 lung; 105% with NCI-H322M lung; 108% with NCI-H460 lung; 103% in the assay on A549/ATCC NSCLC; 92.6% in the assay on 786-0 renal. Besides, the growth is 99.1% with COLO 205 colon; 101% in the assay with DU-145 prostate; 96.1% with K-562 leukemia; 97.2% in the assay with MALME-3M melanoma; 103% in the assay with MDA-MB-231 breast; 98.8% with RXF 393 renal. For the same molecule, the growth is 103% with SF-268 CNS; 97.6% in the assay with SF-295 CNS; 118% with SF-539 CNS; 102% with UACC-257 melanoma; 99.3% in the assay on M14 melanoma.
As for `COc1cc2nc(SCC(=O)Nc3cc(OC)c(OC)c(OC)c3)n(Cc3ccccc3)c(=O)c2cc1OC`, the growth in the assay on NCI-H23 lung is 69.6%; in the assay with NCI-H226 lung, 45.9%; with NCI-H322M lung it was 65.2%; in the assay with NCI-H460 lung it was 68.7%; with A549/ATCC NSCLC, 28.1%; with 786-0 renal, -6.9% (active). Also, the growth with COLO 205 colon was 96.2%; in the assay on DU-145 prostate it was 54.6%; with MALME-3M melanoma, 45.6%; in the assay with MDA-MB-231 breast it was 41%; in the assay on RXF 393 renal, 36.7%; with SF-268 CNS, 39.5%. Further, the growth in the assay on SF-295 CNS was 45.8%; in the assay on SF-539 CNS it was 6.77% (active); in the assay with UACC-257 melanoma it was 20.6%; in the assay on M14 melanoma, 39.3%.
With `CCCC1(CN2c3ccccc3Sc3ccc(Cl)cc32)CCN(CC)C1` (stereo not drawn), the growth is 5.21% (active) in the assay on NCI-H23 lung; 32.4% in the assay on NCI-H226 lung; 25.5% with NCI-H322M lung; -100% (active) in the assay on NCI-H460 lung; -75.2% (active) in the assay with NCI-H522 lung; 18.6% with A549/ATCC NSCLC. In addition, the growth is -95.7% (active) in the assay with 786-0 renal; -80.8% (active) in the assay on COLO 205 colon; -32.3% (active) with DU-145 prostate; -61.9% (active) with K-562 leukemia; -61.5% (active) with MALME-3M melanoma; -28.4% (active) in the assay on MDA-MB-231 breast. Moreover, the growth with RXF 393 renal is -33.7% (active); in the assay on SF-268 CNS it was 25.9%; in the assay on SF-295 CNS it was -89.4% (active); with SF-539 CNS, -7.27% (active); with UACC-257 melanoma it was 4.91% (active); in the assay with M14 melanoma it was -93.2% (active).
